Rows were chosen to be rich in hits. Some 4.1% of all compounds tested hit in one or more screens of this group.
aSyn UTR inh: MLPCN primary screen, SNCA 5' untranslated region; 300,000 tested, 0.82% active; alpha-synuclein 5'UTR reporter, inhibitor activity; AID 1813, 2009; inhibition, % (tested at 7.5 µM); in the data active = inhibition above about 60%;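 note: H4 neuroglioblastoma cells stably carrying SNCA 5'UTR luciferase fusion; 0% = DMSO wells and 100% = positive control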
697 NFkB inh: inhibitors of PMA/ionomycin-induced NF-kB reporter, 697 cells, primary screen, B-cell NF-kB inhibitor project, cell-based, luminescence, uHTS | 330,000 tested, 0.33% active | inhibition, % at 4 µM | AID 435022, 2010 | 697 B-cell NF-kB luciferase reporter, 16 h; in the data active = inhibition above about 35%
Jurkat NFkB inh: inhibitors of induced NF-kB luciferase reporter, primary screen, TCR NF-kB activation inhibitor project, cell-based, luminescence, uHTS; Jurkat, PMA/ionomycin-induced NF-kB luciferase reporter; inhibition, % at 4 µM; AID 435003, 2010; 330,000 tested, 0.53% active; in the data active = inhibition above about 50%
Gli-Sufu block: Gli-Sufu pathway antagonists, primary screen, luciferase luminescence, Sufu-KO-LIGHT cells, uHTS; inhibition, % at 5 µM; AID 588413, 2011; 340,000 tested, 0.74% active; Sufu-KO-LIGHT fibroblasts, Gli luciferase reporter luminescence;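 active = inhibition above about 55%, limit read from the data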;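 note: 0% = DMSO-treated cells and 100% = wells with medium but no cells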
Mdm2-MdmX inh: inhibitors of human Mdm2-MdmX association, primary screen, cell-based, luminescence, split luciferase, SaOS-2, uHTS; SaOS-2 split-luciferase Mdm2/MdmX complementation; inhibition, % at 8 µM; AID 485346, 2010; 330,000 tested, 3% active;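 active = inhibition of at least 50% at 8 µM in the primary screen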
Target sequence (O15151 whole entry, looked up): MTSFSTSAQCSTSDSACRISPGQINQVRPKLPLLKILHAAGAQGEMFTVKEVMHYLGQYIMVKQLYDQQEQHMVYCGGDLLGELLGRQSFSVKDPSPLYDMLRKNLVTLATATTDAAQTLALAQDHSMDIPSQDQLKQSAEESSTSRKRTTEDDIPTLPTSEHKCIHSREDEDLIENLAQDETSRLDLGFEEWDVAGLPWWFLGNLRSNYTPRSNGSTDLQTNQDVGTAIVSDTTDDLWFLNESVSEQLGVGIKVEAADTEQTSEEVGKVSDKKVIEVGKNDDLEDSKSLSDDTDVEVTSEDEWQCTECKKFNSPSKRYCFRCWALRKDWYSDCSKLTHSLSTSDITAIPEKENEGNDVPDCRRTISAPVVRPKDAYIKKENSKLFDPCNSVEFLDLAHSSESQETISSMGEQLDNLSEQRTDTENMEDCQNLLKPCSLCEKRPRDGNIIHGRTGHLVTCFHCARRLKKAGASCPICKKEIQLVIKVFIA
Target sequence (Q00987 whole entry, looked up): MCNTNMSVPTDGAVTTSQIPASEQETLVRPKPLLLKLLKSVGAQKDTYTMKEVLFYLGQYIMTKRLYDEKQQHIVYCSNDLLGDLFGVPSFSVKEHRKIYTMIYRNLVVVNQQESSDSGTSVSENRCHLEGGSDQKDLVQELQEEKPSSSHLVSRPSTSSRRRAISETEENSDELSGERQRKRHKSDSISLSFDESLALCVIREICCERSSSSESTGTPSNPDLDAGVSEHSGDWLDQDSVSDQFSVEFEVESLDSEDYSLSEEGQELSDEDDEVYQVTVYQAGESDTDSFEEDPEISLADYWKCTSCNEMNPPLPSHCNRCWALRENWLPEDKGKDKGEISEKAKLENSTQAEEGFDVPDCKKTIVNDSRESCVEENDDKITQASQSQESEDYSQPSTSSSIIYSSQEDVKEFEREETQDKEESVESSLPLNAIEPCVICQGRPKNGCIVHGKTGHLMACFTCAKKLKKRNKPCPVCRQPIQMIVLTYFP
KLF5 inhibitor: KLF5 expression inhibitors, primary screen, DLD-1 cells, luminescence; DLD-1 KLF5 promoter-luciferase reporter; inhibition, % at 5 µM; 290,000 tested, 0.23% active; AID 1700, 2009;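 active = inhibition above a per-plate limit of that plate's mean compound inhibition plus 3 SD, cut at about 60% in these data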;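 note: 0% = DMSO wells and 100% = LY294002 at 200 µM; higher means less KLF5 promoter-driven luciferase light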
Mdm2 MdmX conf: Mdm2-MdmX complex disruptors, retested hits, confirmation, luminescence, single concentration; inhibition, % at 8 µM; Mdm2-MdmX binding, luminescent assay; shares compounds with Mdm2-MdmX inh; 10,000 tested, 55% active; AID 489028, 2010; in the data active = inhibition above about 40%
FLuc counter: full-length luciferase signal inhibition, confirmation, counter-screen for Mdm2/MdmX interaction inhibitor project, cell-based, single concentration, SaOS-2. SaOS-2 full-length luciferase counterscreen, luminescence. 6,200 tested, 77% active. inhibition, % at 8 µM. shares compounds with Mdm2-MdmX inh;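 active = mean inhibition at 8 µM reaching about 37%, which flags the compound as non-specific, limit read from the data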;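 note: p53-null SaOS-2 cells with luciferase driven by a doxycycline-inducible promoter; compound on cells about two nights before reading with doxycycline added after day one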
* = called active by the depositor; ? = inconclusive; / = no result given.

SMILES	aSyn UTR inh	697 NFkB inh	Jurkat NFkB inh	Gli-Sufu block	Mdm2-MdmX inh	KLF5 inhibitor	Mdm2 MdmX conf	others
C=C1C(C(=O)Nc2ccccc2)C1C(=O)Nc1ccccc1 (stereo not given)	0	24	3	2	-20	-26	/
Cc1noc(C)c1COc1ccccc1C(=O)NNC(=O)c1ccccc1F	/	14	-2	-1	10	/	/
O=c1[nH]c(Nc2ccc3c(c2)OCCO3)nnc1Cc1ccc(Cl)cc1	-21	-8	-25	0	-2	-12	/
COC(=O)c1ccccc1S(=O)(=O)NNC(=O)Nc1ccccc1	34	15	1	31	69*	-28	50*	FLuc counter=75*
C/C(=N\NC(=O)COc1cccc(C)c1)c1ccc2ccccc2c1O	/	1	9	48	52*	-17	61*	FLuc counter=34
Cc1ccc(CS(=O)(=O)CC(C)(O)c2ccccc2)cc1 (stereo not given)	12	-28	-12	10	-7	-3	/
COc1cc(O)c2c(c1)OC(C)(C)CC2=O	-7	6	4	3	4	-14	/
COC(=O)c1ccc(CNC(=O)c2ccc(COc3ccccc3)cc2)cc1	25	-18	10	-2	-1	-114	/
O=C(CSc1ccc(-c2ccccn2)nn1)Nc1ccc(F)c(F)c1	5	3	34	22	67*	-44	43*	FLuc counter=55*
CCCCN(CC)CCCNC(=O)c1cc2c(=O)[nH]c3ccccc3c2s1	-29	-3	-33	12	24	-27	/
CC(=O)C1=NN(c2ccc(Cl)cc2)C(c2ccc3c(c2)OCO3)N(C(C)=O)N1C (stereo not given)	2	-13	14	11	25	7	/
COc1ccc(S(=O)(=O)N2CCOCC2)cc1NC(=O)C1CCN(S(=O)(=O)c2ccc(Cl)cc2)CC1	/	/	/	6	/	/	/
CCc1ccc2c(CN3CCN(S(=O)(=O)c4cccs4)CC3)cc(=O)oc2c1	3	16	-3	-7	13	2	/
COc1ccc(-c2nnn(CC(=O)N(Cc3ccc(F)cc3)C(C(=O)NC3CCCC3)c3ccc(F)cc3)n2)cc1 (stereo not given)	-3	19	17	-70	75*	-9	19
COc1cc(/C=C/C(=O)c2ccc(NS(=O)(=O)c3ccc(C)cc3)cc2)ccc1OC(F)F	-46	16	6	3	92*	-25	42*	FLuc counter=62*
Cc1ccc(N(C)S(=O)(=O)c2cccc(C(=O)NC3CC(C)(C)NC(C)(C)C3)c2)cc1	5	11	-10	15	35	/	/
Cc1c(C(=O)N2CCC(C)CC2)oc2ccc3c(c12)C(O)CC1(CCCCC1)O3 (stereo not given)	2	-113	11	11	76*	-8	23
O=C1N/C(=N\N=C\c2cccnc2)SC1Cc1ccc(SC(F)F)cc1 (stereo not given)	?	-34	-1	27	64*	-23	72*	FLuc counter=44*
Cc1ccc(Cl)cc1N1CCN(C(=O)Cc2csc(Nc3nc(=S)[nH]c4ccccc34)n2)CC1	6	-7	7	/	55*	-26	9
Cc1ccc(C)c(C(=O)c2ccccc2NC(=O)c2ccccn2)c1	-11	-10	46	-5	57*	3	58*	FLuc counter=73*
Cc1cc(C)n(Cc2ccc(NC(=O)c3nn(C)cc3[N+](=O)[O-])cc2)n1	-10	13	20	-1	71*	-4	52*	FLuc counter=59*
CC(C)c1nnc(NC(=O)c2ccc3c(c2)OCO3)s1	?	-195	-52	-61	-5	-143	/
O=C(CC(O)(CC(=O)OCc1ccccc1)C(=O)OCc1ccccc1)OCc1ccccc1	/	/	/	-18	/	/	/
C=CCC[C@@H](Cc1ccc(F)cc1)C(=O)OC[C@H](Cc1c[nH]c2ccccc12)NC(=O)[C@H](CC=C)CC(=O)N(CCO)Cc1ccccc1	/	-20	-16	-6	88*	/	22	FLuc counter=74*
COc1cc2c3c(c1)C(C)=CC(C)(C)N3C(=O)C2=O	-5	7	-4	2	56*	-3	26
SMILES	aSyn UTR inh	697 NFkB inh	Jurkat NFkB inh	Gli-Sufu block	Mdm2-MdmX inh	KLF5 inhibitor	Mdm2 MdmX conf	others
CC(C)(C)n1nc2c(c1NC(=O)C1CC(=O)N(c3ccc(Cl)cc3)C1)CS(=O)(=O)C2 (stereo not given)	-1	8	7	-4	-2	-19	/
COc1ccc(OC)c(-c2cc(C(=O)Nc3ccc(F)cc3F)no2)c1	-2	17	-6	4	58*	-53	14
Cc1ccccc1N(C(=O)CNC(=O)c1ccco1)C(C(=O)NC1CCCC1)c1ccncc1 (stereo not given)	3	-3	-14	-4	13	-9	/
Cc1ccc2sc(N(CCCN(C)C)C(=O)CCS(=O)(=O)c3ccccc3)nc2c1C	44	20	12	0	60*	5	57*	FLuc counter=30
COc1ccc(-c2cc3ccccc3s2)cc1[C@H]1[C@H]2C=CC[C@@H](C)[C@@H]2C(=O)N1Cc1ccccc1	-107	-80	-114	-22	-50	/	/
COc1cc2cc(-c3ccc(O)cc3O)nc(C)c2cc1OC	-116	34	-11	35	84*	10	53*	FLuc counter=53*
N#Cc1ccc(C(=O)CSc2n[nH]c(=O)n2-c2cccnc2)cc1	/	2	-3	3	-11	24	/
O=C(Cn1cccc1C(=O)c1ccccc1)NCCCN1CCOCC1	6	12	-5	-6	10	-35	/
COc1ccc(C(=O)OCC(=O)Nc2nc3c(F)c(F)c(F)cc3s2)cc1OC	-13	-10	-2	1	-1	-8	/
C=CCn1c(SCC(=O)N(C)CC(=O)Nc2ccc(C)cc2)nnc1-c1ccncc1	/	3	4	4	-14	/	/
N=c1c2c(-c3ccccc3)c(-c3ccccc3)n(Cc3ccco3)c2ncn1CCN1CCOCC1	-14	-29	-6	19	55*	-10	33
Cc1ccc(/C=C2\SC(=S)N(CCCC(=O)N3CCOCC3)C2=O)cc1	14	19	24	4	56*	-21	40	FLuc counter=30
O=C(Nc1nc(-c2ccccn2)cs1)c1cccc(S(=O)(=O)N2CCOCC2)c1	/	-45	10	27	77*	/	79*	FLuc counter=33
O=C(Nc1ccc(Cl)cc1)Nc1ccc(N2CCCC2)c(S(=O)(=O)Nc2ccccc2Cl)c1	35	-37	-12	14	96*	-25	90*	FLuc counter=24
COc1ccc(C[C@H]2CN3C(=NC[C@@H]3Cc3ccc(O)cc3)N2C[C@H](C)NC(=O)c2ccc(C)c(Br)c2)cc1	-2	-14	21	18	86*	/	36

Screening data as filed in PubChem BioAssay.
